A short description of one assay: binders of probe aFST on microarray, primary screen, stem cell growth factor project, biochemical, small-molecule microarray, fluorescence 635/667 (AID 1086).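 Also: score merges 667 nm fluorescence with signal-to-noise of each printed compound spot.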 The note with it: higher = more signal.
In turn, `CC(C)C[C@@H]1NC(=O)[C@H]2C[C@@H](C(=O)NCCCCCCNC(=O)CS)[C@@H](c3cccc(OCCO)c3)N2C1=O` yielded a composite z-score of 0.752.
Turning to `CCOC(=O)C1=CCC(c2ccc([N+](=O)[O-])cc2)N(S(=O)(=O)c2ccc(C)cc2)C1` (centres undefined), the composite z-score is 0.406.
Still for that read-out and setting: under `CN(C)CCCNC(=O)[C@@]1(Cc2ccccc2I)c2ccccc2C(=O)N(Cc2ccccc2C(F)(F)F)[C@H]1c1ccc(CO)cc1` stands -0.309; under `O=C1OCC=C[C@H]2OC34C=CCN(c5ccc6ccccc6c5)C(=O)[C@H]3N(CCCO)C(=O)[C@@H]4[C@@H]12` (some centres undefined), -0.234.
On the same count and under the same terms, under `CC(=O)NCCCC[C@@H]1NC(=O)[C@H]2C[C@@H](C(=O)NCCCCCC[N+](C)(C)C)[C@@H](c3cccc(OCCO)c3)N2C1=O` stands -0.0568.
The same measure, in the same setting: under `C=CCOC(=O)[C@@H]1[C@H]2C(=O)O[C@H](c3ccccc3)[C@H](c3ccccc3)N2[C@H](c2ccc(OCCOC(=O)[C@@H]3C[C@@H]4C(=O)NCC(=O)N4[C@@H]3c3cccc(OCCO)c3)cc2)[C@@]12C(=O)Nc1ccc(I)cc12` stands 0.272; under `CC(C)OC(=O)CC(=O)CC(O)c1ccc(C#N)cc1` (centres undefined), 0.712.
`C=CCNC(=O)[C@H]1[C@@H]2C(=O)O[C@@H](c3ccccc3)[C@@H](c3ccccc3)N2[C@@H](c2ccc(O)cc2)[C@]12C(=O)N(C(=O)OCCOC)c1ccc(C#CCCO)cc12` gave a composite z-score of -0.0024.
Same read-out and setting: under `C=CC[C@@]1(C(=O)O)N=C(c2ccc(OCCCO)cc2)O[C@@H]1c1ccccc1N=[N+]=[N-]` stands 0.965.
`CC(=O)NCCCC[C@@H]1NC(=O)[C@@H]2C[C@H](C(=O)NCCCCN(C)C)[C@H](c3ccc(O)cc3)N2C1=O`: the composite z-score is -0.0292.
Same read-out and setting: under `CCOC(=O)C1=C[C@@H](CC)N(S(=O)(=O)c2ccc(C)cc2)[C@H]1c1ccccc1` stands 0.962; under `Cc1ccc([C@H]2[C@H](C(=O)O)[C@H](Sc3ccccc3)[C@@H](C(C)C)N2S(=O)(=O)c2ccc(C)cc2)cc1`, 1.31.
`COCCOC(=O)N1C(=O)[C@@]2(c3cc(C#CCNC(N)=O)ccc31)[C@H](c1ccc(OCCO)cc1)N1[C@H](c3ccccc3)[C@H](c3ccccc3)OC(=O)[C@H]1[C@@H]2C(=O)N1CCc2cc(OC)c(OC)cc2C1`: the composite z-score stood at 0.883.
The same measure, in the same setting: under `C=C[C@@H](COC(C)=O)N(Cc1ccc([N+](=O)[O-])cc1)S(=O)(=O)c1ccc(Br)cc1` stands 0.804; under `CCCCC(CC)C(O)C1C=CC2C(=O)N(c3ccccc3)C(=O)C2N1Nc1ccccc1` (centres undefined), 1.1; under `COC(=O)C[C@H]1O[C@]2(C(=O)N(Cc3ccccc3)c3ccc(NC(C)=O)cc32)[C@@H](C)[C@@H]1[Si](C)(C)c1ccc(OC)cc1`, 0.113.
On the same count and under the same terms, under `COCCOC(=O)N1C(=O)[C@@]2(c3ccccc31)[C@H](C(=O)NC[C@H](O)c1ccccc1)[C@H]1C(=O)O[C@H](c3ccccc3)[C@H](c3ccccc3)N1[C@@H]2c1ccc(OCCO)cc1` stands 0.53; under `O=C(O)[C@@]1(Cc2ccccc2)N=C(c2ccc(OCCCO)cc2)O[C@H]1c1ccccc1`, 0.88; under `O=C/C=C/c1ccc2c(c1)OCO2`, -0.158.
Turning to `CCCC[C@@H]1C[C@H]1[C@@H](NC(=O)c1ccc(-c2ccccc2)cc1)c1ccc(-c2ccccc2)cc1`, the composite z-score was 0.0469.
Compound `C=CCOC(=O)[C@H]1[C@@H]2C(=O)O[C@@H](c3ccccc3)[C@@H](c3ccccc3)N2[C@@H](c2ccc(OCCOC(=O)[C@@H]3C[C@@H]4C(=O)NCC(=O)N4[C@@H]3c3ccc(O)cc3)cc2)[C@]12C(=O)Nc1ccccc12` had a composite z-score of -0.112.
Still for that read-out and setting: under `O=C1O[C@@H](c2ccccc2)[C@@H](c2ccccc2)N2[C@@H](c3ccc(O)cc3)[C@]3(C(=O)Nc4ccc(C#CC5=CCCCC5)cc43)[C@@H](C(=O)O)[C@H]12` stands 0.437; under `CC(=O)Nc1cc(Br)ccc1C(=O)O`, 0.353; under `CC(C)(C)OC(=O)CC[C@@]1(C(=O)O)N=C(c2ccc(OCCCO)cc2)O[C@@H]1c1ccccc1N=[N+]=[N-]`, 0.457.

Another assay is described as follows: binders of probe aHhip on microarray, primary screen, stem cell growth factor project, biochemical, small-molecule microarray, fluorescence 635/667 (AID 1087).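 Also: score merges spot fluorescence at 667nm with spot signal to noise ratio.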 Conditions: higher = more signal.
For the compound `COCCOC(=O)N1C(=O)[C@@]2(c3cc(C#CCC(C(=O)OC)C(=O)OC)ccc31)[C@H](c1ccccc1OCCO)N1[C@H](c3ccccc3)[C@H](c3ccccc3)OC(=O)[C@H]1[C@@H]2C(N)=O`, the composite z-score amounted to 0.107.
For `CC(C)NC(=O)[C@@H]1c2ccccc2C(=O)N(Cc2ccccc2Cl)[C@H]1c1ccc(CO)cc1`, the composite z-score is -0.137.
Same read-out and setting: under `COc1ccc(CCNC(=O)[C@@]2(c3ccc([N+](=O)[O-])cc3)CC(=O)N(CC34CC5CC(CC(C5)C3)C4)[C@@H]2c2ccc(CO)cc2)cc1` stands 0.0848.
Still for that read-out and setting: under `COc1ccc(CCNC(=O)[C@@H]2c3ccccc3C(=O)N(Cc3ccc(OC(F)(F)F)cc3)[C@H]2c2ccc(CO)cc2)cc1` stands -0.0672; under `CCOC(=O)[C@H]1C[C@H]2O[C@@]23C[C@H]1C(=O)N1CCCC1[C@@H]3O[Si](C)(C)C(C)(C)C` (some centres undefined), 0.0274.
`Cc1cc(C)cc(N2C(=O)CS(=O)(=O)C2c2cccc([N+](=O)[O-])c2)c1` (centres undefined): the composite z-score was determined as 1.53.
With `O=C(CS)NCCCCCCNC(=O)[C@H]1C[C@H]2C(=O)N3CCC[C@H]3C(=O)N2[C@H]1c1cccc(OCCO)c1`, the composite z-score worked out at 0.235.
On the same count and under the same terms, under `C=CC(COC(C)=O)NS(=O)(=O)c1ccc(Br)cc1` (centres undefined) stands 0.174; under `CCCC[C@H]1OB(O)C[C@H]2C1=C(C)C[C@H]1C(=O)N(Cc3ccccc3)C(=O)[C@H]12`, 0.312.
On the same count and under the same terms, under `O=C1OCCC/C=C\[C@H]2OC34C=CCN(Cn5nnc6ccccc65)C(=O)[C@H]3N(CCCCCO)C(=O)[C@@H]4C12` (some centres undefined) stands -0.206.
Still for that read-out and setting: under `CC(C)C[C@@H]1NC(=O)[C@@H]2C[C@H](C(=O)NCCCCCC[N+](C)(C)C)[C@H](c3ccc(O)cc3)N2C1=O` stands -0.271; under `CC(C)C[C@@H]1NC(=O)[C@H]2C[C@@H](C(=O)NCCCCCCNC(=O)CS)[C@@H](c3cccc(OCCO)c3)N2C1=O`, -0.0645; under `CCOC(=O)C1=CCC(c2ccc([N+](=O)[O-])cc2)N(S(=O)(=O)c2ccc(C)cc2)C1` (centres undefined), -0.174.
In turn, `CN(C)CCCNC(=O)[C@@]1(Cc2ccccc2I)c2ccccc2C(=O)N(Cc2ccccc2C(F)(F)F)[C@H]1c1ccc(CO)cc1` displayed a composite z-score of -0.0645.
Still for that read-out and setting: under `O=C1OCC=C[C@H]2OC34C=CCN(c5ccc6ccccc6c5)C(=O)[C@H]3N(CCCO)C(=O)[C@@H]4[C@@H]12` (some centres undefined) stands 0.0515.
`CC(=O)NCCCC[C@@H]1NC(=O)[C@H]2C[C@@H](C(=O)NCCCCCC[N+](C)(C)C)[C@@H](c3cccc(OCCO)c3)N2C1=O` showed a composite z-score of -0.201.
`C=CCOC(=O)[C@@H]1[C@H]2C(=O)O[C@H](c3ccccc3)[C@H](c3ccccc3)N2[C@H](c2ccc(OCCOC(=O)[C@@H]3C[C@@H]4C(=O)NCC(=O)N4[C@@H]3c3cccc(OCCO)c3)cc2)[C@@]12C(=O)Nc1ccc(I)cc12` came in with a composite z-score of -0.0391.
`CC(C)OC(=O)CC(=O)CC(O)c1ccc(C#N)cc1` (centres undefined) displayed a composite z-score of 0.0722.
On the same count and under the same terms, under `C=CCNC(=O)[C@H]1[C@@H]2C(=O)O[C@@H](c3ccccc3)[C@@H](c3ccccc3)N2[C@@H](c2ccc(O)cc2)[C@]12C(=O)N(C(=O)OCCOC)c1ccc(C#CCCO)cc12` stands -0.0618; under `C=CC[C@@]1(C(=O)O)N=C(c2ccc(OCCCO)cc2)O[C@@H]1c1ccccc1N=[N+]=[N-]`, 0.421.
The same measure, in the same setting: under `CC(=O)NCCCC[C@@H]1NC(=O)[C@@H]2C[C@H](C(=O)NCCCCN(C)C)[C@H](c3ccc(O)cc3)N2C1=O` stands 0.0373.
Take `CCOC(=O)C1=C[C@@H](CC)N(S(=O)(=O)c2ccc(C)cc2)[C@H]1c1ccccc1`: the composite z-score was found to be 0.0373.
The compound `Cc1ccc([C@H]2[C@H](C(=O)O)[C@H](Sc3ccccc3)[C@@H](C(C)C)N2S(=O)(=O)c2ccc(C)cc2)cc1` displayed a composite z-score of -0.226.
Same read-out and setting: under `COCCOC(=O)N1C(=O)[C@@]2(c3cc(C#CCNC(N)=O)ccc31)[C@H](c1ccc(OCCO)cc1)N1[C@H](c3ccccc3)[C@H](c3ccccc3)OC(=O)[C@H]1[C@@H]2C(=O)N1CCc2cc(OC)c(OC)cc2C1` stands 0.327; under `C=C[C@@H](COC(C)=O)N(Cc1ccc([N+](=O)[O-])cc1)S(=O)(=O)c1ccc(Br)cc1`, -0.21.
The same measure, in the same setting: under `CCCCC(CC)C(O)C1C=CC2C(=O)N(c3ccccc3)C(=O)C2N1Nc1ccccc1` (centres undefined) stands -0.0618; under `COC(=O)C[C@H]1O[C@]2(C(=O)N(Cc3ccccc3)c3ccc(NC(C)=O)cc32)[C@@H](C)[C@@H]1[Si](C)(C)c1ccc(OC)cc1`, -0.273.
Take `COCCOC(=O)N1C(=O)[C@@]2(c3ccccc31)[C@H](C(=O)NC[C@H](O)c1ccccc1)[C@H]1C(=O)O[C@H](c3ccccc3)[C@H](c3ccccc3)N1[C@@H]2c1ccc(OCCO)cc1`: the composite z-score worked out at 0.0283.
As for `O=C(O)[C@@]1(Cc2ccccc2)N=C(c2ccc(OCCCO)cc2)O[C@H]1c1ccccc1`, the composite z-score was -0.126.
Same read-out and setting: under `O=C/C=C/c1ccc2c(c1)OCO2` stands 0.0821.
As for `CCCC[C@@H]1C[C@H]1[C@@H](NC(=O)c1ccc(-c2ccccc2)cc1)c1ccc(-c2ccccc2)cc1`, the composite z-score was determined as 0.107.
With `C=CCOC(=O)[C@H]1[C@@H]2C(=O)O[C@@H](c3ccccc3)[C@@H](c3ccccc3)N2[C@@H](c2ccc(OCCOC(=O)[C@@H]3C[C@@H]4C(=O)NCC(=O)N4[C@@H]3c3ccc(O)cc3)cc2)[C@]12C(=O)Nc1ccccc12`, the composite z-score was -0.0237.
On to `O=C1O[C@@H](c2ccccc2)[C@@H](c2ccccc2)N2[C@@H](c3ccc(O)cc3)[C@]3(C(=O)Nc4ccc(C#CC5=CCCCC5)cc43)[C@@H](C(=O)O)[C@H]12`, for which the composite z-score stood at 0.0274.
The same measure, in the same setting: under `CC(=O)Nc1cc(Br)ccc1C(=O)O` stands -0.221; under `CC(C)(C)OC(=O)CC[C@@]1(C(=O)O)N=C(c2ccc(OCCCO)cc2)O[C@@H]1c1ccccc1N=[N+]=[N-]`, -0.277.

The values above are taken from PubChem BioAssay.
